Reference: publication PMC7862700, “An all-to-all approach to the identification of sequence-specific readers for epigenetic DNA modifications on cytosine”

Experiments:
Test in all cases: DAPPL (digital affinity profiling via proximity ligation, sequencing); 10 mM Tris-HCl pH 7.5, 50 mM NaCl, 1 mM DTT, 4% glycerol, room temperature, 30 min; GST-TFs on glutathione beads, 16-mer random dsDNA library, 0.1% formaldehyde crosslink after washing; high values mean tight binding
Conditions in all cases: protein: recombinant; tags: N-terminal GST; dsDNA, one strand shown
FLI1 = molecular target: T1, FLI1 (Homo sapiens, UniProt Q01543 1-452)
T1 sequence: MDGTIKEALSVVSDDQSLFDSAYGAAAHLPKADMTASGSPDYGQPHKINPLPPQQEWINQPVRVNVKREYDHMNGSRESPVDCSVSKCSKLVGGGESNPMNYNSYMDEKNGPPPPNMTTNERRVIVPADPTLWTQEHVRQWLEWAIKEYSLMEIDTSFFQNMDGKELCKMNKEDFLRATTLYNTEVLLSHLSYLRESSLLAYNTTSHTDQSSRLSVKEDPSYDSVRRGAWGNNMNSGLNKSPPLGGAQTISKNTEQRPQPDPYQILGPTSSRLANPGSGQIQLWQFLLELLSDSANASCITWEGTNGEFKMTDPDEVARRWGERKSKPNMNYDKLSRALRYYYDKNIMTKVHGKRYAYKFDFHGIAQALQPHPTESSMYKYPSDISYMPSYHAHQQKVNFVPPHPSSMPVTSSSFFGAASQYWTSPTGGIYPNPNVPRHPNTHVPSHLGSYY
Outline: (§1)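 Human transcription factors fused to GST were expressed in yeast, captured on glutathione beads, given DNA barcodes and pooled with a GST-only negative control. Pools were incubated with 200 nmole of a 16-mer random double-stranded DNA library in Tris/NaCl/DTT/glycerol buffer at room temperature for 30 min. They were then washed, crosslinked with 0.1% formaldehyde, proximity-ligated (BsaI/T4 ligase, 1 h, 37 °C), PCR-amplified and sequenced on an Illumina NextSeq500. Binding signal is each 6-mer's read frequency for a factor divided by its frequency for the GST control.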

ELK1 = molecular target: T2, ELK1 (Homo sapiens, UniProt P19419 1-428)
T2 sequence: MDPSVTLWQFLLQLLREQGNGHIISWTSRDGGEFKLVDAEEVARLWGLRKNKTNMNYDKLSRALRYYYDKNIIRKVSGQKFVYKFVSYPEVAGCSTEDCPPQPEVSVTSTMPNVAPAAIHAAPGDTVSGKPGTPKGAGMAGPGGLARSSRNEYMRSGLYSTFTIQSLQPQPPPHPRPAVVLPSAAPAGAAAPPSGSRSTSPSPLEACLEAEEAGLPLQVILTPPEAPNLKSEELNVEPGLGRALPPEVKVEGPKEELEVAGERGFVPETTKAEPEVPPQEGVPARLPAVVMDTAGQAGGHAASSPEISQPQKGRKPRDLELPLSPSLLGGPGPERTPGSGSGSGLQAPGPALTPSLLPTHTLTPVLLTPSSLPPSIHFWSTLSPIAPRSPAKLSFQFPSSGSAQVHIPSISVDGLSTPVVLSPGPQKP
Outline: as §1

GABPA = molecular target: T3, GABPA (Homo sapiens, UniProt Q06546 1-454)
T3 sequence: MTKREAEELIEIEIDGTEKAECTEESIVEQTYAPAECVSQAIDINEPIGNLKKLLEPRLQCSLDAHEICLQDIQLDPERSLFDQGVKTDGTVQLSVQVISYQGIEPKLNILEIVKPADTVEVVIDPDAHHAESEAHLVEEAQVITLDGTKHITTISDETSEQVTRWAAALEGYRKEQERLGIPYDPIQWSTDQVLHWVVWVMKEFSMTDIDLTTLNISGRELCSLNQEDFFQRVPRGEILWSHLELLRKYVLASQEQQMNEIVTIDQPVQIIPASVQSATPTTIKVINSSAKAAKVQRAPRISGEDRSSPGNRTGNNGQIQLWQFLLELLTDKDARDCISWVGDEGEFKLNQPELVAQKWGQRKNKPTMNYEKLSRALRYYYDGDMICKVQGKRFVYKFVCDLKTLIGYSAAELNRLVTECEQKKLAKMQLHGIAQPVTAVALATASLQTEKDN
Outline: as §1

ELF1 = ELF1 (Homo sapiens, UniProt P32519 1-619)
Outline: as §1

EHF = molecular target: T4, EHF (Homo sapiens, UniProt Q9NZC4 1-300)
T4 sequence: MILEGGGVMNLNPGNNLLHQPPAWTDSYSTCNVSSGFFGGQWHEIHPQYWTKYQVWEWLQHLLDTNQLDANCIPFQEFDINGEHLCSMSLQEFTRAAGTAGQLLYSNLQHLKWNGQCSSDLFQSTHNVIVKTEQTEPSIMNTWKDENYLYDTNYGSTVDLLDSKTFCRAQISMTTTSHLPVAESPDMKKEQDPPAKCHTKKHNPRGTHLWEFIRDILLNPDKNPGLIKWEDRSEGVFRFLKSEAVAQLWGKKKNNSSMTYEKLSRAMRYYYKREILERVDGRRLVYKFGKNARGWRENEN
Outline: as §1

SPIB = SPIB (Homo sapiens, UniProt Q01892 1-262)
Outline: as §1

ELK3 = molecular target: T5, ELK3 (Homo sapiens, UniProt P41970 1-407)
T5 sequence: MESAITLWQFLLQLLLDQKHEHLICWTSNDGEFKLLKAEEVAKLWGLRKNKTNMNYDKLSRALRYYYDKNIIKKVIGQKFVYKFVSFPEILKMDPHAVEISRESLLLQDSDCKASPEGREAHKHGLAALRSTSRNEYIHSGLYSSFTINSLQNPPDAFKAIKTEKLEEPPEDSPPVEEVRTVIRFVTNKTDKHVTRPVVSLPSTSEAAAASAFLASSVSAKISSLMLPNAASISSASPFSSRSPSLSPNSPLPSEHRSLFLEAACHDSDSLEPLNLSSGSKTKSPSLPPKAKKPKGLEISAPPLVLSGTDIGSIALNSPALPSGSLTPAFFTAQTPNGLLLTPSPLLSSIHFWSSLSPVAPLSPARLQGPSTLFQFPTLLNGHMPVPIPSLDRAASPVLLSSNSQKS
Outline: as §1

SPIC = molecular target: T6, SPIC (Homo sapiens, UniProt Q8N5J4 1-248)
T6 sequence: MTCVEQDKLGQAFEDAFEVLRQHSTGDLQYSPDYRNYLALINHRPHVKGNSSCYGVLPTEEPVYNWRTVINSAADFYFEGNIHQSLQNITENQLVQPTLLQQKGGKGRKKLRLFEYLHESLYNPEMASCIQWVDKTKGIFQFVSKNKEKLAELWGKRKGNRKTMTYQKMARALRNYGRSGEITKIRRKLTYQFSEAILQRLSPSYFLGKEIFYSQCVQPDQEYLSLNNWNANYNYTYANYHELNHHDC
Outline: as §1

ELF4 = ELF4 (Homo sapiens, UniProt Q99607 1-663)
Outline: as §1

ELK4 = molecular target: T7, ELK4 (Homo sapiens, UniProt P28324-2 1-405)
T7 sequence: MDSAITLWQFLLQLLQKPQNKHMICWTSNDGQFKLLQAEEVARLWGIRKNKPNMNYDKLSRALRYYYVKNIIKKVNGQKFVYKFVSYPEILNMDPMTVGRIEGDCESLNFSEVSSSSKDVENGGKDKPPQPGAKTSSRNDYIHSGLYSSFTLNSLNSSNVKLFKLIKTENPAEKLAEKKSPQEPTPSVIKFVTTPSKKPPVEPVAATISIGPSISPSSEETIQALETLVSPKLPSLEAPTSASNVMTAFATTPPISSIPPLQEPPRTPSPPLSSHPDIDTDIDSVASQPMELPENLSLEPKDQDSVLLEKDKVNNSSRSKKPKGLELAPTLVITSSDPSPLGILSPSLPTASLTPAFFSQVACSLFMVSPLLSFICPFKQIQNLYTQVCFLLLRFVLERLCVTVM
Outline: as §1

ETV2 = molecular target: T8, ETV2 (Homo sapiens, UniProt O00321 1-342)
T8 sequence: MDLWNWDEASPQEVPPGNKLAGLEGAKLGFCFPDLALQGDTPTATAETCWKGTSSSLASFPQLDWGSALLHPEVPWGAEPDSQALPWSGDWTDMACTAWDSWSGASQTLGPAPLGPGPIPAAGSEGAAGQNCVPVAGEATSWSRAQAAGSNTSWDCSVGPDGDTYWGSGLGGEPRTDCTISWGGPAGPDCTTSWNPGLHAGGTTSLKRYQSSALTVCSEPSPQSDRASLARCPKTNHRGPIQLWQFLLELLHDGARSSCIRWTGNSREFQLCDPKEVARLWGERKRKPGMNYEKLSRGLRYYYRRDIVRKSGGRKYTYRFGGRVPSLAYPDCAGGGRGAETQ
Outline: as §1

ELF3 = molecular target: T9, ELF3 (Homo sapiens, UniProt P78545 1-371)
T9 sequence: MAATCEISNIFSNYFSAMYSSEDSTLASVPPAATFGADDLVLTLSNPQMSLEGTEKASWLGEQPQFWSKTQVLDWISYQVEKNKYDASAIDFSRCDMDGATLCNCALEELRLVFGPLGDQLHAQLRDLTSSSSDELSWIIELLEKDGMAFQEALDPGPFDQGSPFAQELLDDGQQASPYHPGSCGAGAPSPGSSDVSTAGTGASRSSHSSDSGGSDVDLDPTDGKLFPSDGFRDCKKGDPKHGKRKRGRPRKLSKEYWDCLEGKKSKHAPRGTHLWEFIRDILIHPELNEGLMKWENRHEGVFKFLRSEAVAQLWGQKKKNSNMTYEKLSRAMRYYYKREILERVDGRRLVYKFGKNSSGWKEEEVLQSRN
Outline: as §1

ETV1 = ETV1 (Homo sapiens, UniProt P50549 1-477)
Outline: as §1

ETV3L = molecular target: T10, ETV3L (Homo sapiens, UniProt Q6ZN32 1-361)
T10 sequence: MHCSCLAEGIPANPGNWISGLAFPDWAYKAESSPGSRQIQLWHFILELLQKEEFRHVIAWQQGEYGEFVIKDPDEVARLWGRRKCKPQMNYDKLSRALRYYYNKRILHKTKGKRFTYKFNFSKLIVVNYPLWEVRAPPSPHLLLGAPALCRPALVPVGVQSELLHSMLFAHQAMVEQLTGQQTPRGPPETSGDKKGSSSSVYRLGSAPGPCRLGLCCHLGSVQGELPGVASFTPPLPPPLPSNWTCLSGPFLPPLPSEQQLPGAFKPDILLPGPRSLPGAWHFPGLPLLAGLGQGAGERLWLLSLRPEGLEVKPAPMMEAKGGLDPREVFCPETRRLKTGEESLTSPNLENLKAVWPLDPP
Outline: as §1

ETS2 = molecular target: T11, ETS2 (Homo sapiens, UniProt P15036 1-469)
T11 sequence: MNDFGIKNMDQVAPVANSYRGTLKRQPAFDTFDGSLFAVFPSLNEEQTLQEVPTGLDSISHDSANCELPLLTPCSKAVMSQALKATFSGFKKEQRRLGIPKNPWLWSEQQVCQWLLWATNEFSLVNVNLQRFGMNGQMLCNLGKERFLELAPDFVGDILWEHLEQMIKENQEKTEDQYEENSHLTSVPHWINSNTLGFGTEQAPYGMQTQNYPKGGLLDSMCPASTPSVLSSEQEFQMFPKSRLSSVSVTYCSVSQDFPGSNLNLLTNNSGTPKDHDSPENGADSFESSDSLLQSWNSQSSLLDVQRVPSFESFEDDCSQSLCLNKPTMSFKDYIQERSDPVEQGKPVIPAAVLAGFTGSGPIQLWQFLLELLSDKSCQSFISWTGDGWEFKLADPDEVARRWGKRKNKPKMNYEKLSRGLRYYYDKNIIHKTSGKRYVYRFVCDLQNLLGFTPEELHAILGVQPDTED
Outline: as §1

ETV7 = molecular target: T12, ETV7 (Homo sapiens, UniProt Q9Y603 1-341)
T12 sequence: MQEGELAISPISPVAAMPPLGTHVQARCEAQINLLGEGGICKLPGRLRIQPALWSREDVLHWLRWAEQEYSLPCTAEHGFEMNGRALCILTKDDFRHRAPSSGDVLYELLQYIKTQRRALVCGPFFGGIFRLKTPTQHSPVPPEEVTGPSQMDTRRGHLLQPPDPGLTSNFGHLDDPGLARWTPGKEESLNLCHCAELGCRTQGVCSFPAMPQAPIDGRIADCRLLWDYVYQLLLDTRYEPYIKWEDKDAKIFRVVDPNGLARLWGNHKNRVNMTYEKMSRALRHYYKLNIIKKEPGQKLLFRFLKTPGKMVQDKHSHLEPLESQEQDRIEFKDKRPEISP
Outline: as §1

ETV3 = molecular target: T13, ETV3 (Homo sapiens, UniProt P41162-2 1-143)
T13 sequence: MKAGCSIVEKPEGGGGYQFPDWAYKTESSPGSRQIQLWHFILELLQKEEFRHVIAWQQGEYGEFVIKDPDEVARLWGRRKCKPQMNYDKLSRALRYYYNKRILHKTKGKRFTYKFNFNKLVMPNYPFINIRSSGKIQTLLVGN
Outline: as §1

ETV6 = ETV6 (Homo sapiens, UniProt P41212 1-452)
Outline: as §1

ETV1, sequence (P50549 whole entry): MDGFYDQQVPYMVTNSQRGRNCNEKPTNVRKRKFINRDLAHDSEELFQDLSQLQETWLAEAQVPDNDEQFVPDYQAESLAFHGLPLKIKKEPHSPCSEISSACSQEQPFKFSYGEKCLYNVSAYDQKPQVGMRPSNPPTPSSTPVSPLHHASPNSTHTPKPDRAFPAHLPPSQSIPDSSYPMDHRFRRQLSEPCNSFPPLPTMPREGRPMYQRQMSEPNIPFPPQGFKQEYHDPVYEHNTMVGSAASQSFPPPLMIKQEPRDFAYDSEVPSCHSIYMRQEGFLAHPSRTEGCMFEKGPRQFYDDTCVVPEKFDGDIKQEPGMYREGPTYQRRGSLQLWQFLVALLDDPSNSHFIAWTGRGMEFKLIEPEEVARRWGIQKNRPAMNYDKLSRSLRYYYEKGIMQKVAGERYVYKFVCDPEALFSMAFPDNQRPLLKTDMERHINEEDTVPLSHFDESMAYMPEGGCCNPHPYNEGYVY
ELF4, sequence (Q99607 whole entry): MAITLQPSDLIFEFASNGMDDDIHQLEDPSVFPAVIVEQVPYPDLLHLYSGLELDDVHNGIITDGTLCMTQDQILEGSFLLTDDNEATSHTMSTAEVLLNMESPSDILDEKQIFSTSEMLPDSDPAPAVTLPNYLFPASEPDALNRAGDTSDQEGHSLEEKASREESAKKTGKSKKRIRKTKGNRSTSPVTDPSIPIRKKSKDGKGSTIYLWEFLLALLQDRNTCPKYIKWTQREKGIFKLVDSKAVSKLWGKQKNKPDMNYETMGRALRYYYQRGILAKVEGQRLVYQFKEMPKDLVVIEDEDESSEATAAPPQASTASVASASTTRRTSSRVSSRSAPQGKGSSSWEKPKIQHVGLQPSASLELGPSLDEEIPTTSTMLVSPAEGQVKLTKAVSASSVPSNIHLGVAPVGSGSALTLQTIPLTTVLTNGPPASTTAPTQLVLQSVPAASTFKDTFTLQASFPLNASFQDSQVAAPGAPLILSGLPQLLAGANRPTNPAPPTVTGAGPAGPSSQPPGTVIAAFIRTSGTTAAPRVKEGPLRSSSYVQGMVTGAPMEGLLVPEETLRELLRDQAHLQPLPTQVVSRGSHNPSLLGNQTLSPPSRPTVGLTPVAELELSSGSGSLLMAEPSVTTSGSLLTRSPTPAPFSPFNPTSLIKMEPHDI
ELF1, sequence (P32519 whole entry): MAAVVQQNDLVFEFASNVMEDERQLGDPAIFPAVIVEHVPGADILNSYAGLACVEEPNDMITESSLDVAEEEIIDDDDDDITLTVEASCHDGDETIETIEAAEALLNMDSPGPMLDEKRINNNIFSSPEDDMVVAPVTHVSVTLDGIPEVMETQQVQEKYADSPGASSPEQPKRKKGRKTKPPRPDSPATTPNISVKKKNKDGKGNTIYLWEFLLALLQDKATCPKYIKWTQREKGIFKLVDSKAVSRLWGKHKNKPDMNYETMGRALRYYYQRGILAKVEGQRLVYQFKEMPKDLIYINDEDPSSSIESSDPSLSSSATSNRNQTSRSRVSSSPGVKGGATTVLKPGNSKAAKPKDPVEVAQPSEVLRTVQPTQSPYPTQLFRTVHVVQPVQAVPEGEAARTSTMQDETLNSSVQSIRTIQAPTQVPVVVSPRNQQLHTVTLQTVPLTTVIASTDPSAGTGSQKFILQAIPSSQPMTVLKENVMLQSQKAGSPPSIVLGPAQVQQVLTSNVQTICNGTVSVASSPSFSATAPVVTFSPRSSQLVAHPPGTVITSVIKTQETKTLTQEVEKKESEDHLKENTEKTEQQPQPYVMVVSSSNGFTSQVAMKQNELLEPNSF
ETV6, sequence (P41212 whole entry): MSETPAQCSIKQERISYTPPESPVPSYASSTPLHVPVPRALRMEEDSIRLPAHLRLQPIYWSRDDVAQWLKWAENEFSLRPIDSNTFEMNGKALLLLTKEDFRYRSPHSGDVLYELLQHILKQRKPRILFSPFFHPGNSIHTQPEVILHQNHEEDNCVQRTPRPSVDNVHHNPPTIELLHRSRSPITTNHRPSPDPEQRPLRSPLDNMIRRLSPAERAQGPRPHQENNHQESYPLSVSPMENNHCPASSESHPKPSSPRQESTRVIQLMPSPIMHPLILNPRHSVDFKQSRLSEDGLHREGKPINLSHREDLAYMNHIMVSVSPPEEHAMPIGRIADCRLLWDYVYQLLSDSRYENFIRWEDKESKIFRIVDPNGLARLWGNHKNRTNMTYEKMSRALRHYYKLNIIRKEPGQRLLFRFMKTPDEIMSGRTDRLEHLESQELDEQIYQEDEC
SPIB, sequence (Q01892 whole entry): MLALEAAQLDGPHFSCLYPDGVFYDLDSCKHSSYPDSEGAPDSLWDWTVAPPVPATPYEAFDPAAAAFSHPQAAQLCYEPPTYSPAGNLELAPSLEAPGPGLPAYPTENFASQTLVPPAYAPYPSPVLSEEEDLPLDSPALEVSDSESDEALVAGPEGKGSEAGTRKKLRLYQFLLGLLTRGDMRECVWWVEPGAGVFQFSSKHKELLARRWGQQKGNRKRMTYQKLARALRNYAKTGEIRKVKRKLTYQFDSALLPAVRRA

TAGATA
binding signal (FLI1): 1.07 fold enrichment (6-mer frequency, TF over GST control) | binding signal (ELK1): 1.03 fold enrichment (6-mer frequency, TF over GST control) | binding signal (GABPA): 1.1 fold enrichment (6-mer frequency, TF over GST control) | binding signal (ELF1): 1.06 fold enrichment (6-mer frequency, TF over GST control) | binding signal (EHF): 1.06 fold enrichment (6-mer frequency, TF over GST control) | binding signal (SPIB): 1.05 fold enrichment (6-mer frequency, TF over GST control) | binding signal (ELK3): 1.02 fold enrichment (6-mer frequency, TF over GST control) | binding signal (SPIC): 1.17 fold enrichment (6-mer frequency, TF over GST control) | binding signal (ELF4): 1.07 fold enrichment (6-mer frequency, TF over GST control) | binding signal (ELK4): 1.08 fold enrichment (6-mer frequency, TF over GST control) | binding signal (ETV2): 1.12 fold enrichment (6-mer frequency, TF over GST control) | binding signal (ELF3): 1.08 fold enrichment (6-mer frequency, TF over GST control) | binding signal (ETV1): 1.06 fold enrichment (6-mer frequency, TF over GST control) | binding signal (ETV3L): 1.12 fold enrichment (6-mer frequency, TF over GST control) | binding signal (ETS2): 1.05 fold enrichment (6-mer frequency, TF over GST control) | binding signal (ETV7): 1.02 fold enrichment (6-mer frequency, TF over GST control) | binding signal (ETV3): 1.01 fold enrichment (6-mer frequency, TF over GST control) | binding signal (ETV6): 1.01 fold enrichment (6-mer frequency, TF over GST control)
